Measured values: PubChem BioAssay AID1347074 (Center for Chemical Genomics, University of Michigan, 2019)
The campaign covered roughly 47,000 compounds. About 2,800 (6%) were called active. Only a selection was taken, and actives are over-represented in it overall. Values without a mark were called inactive. Cut-off read from the data, not from the text of the source: active = z-score above about 3 (passing the limit was not always enough); inactive = the rest.

What follows are compounds tested against Endoribonuclease Dicer (Homo sapiens) (UniProt Q9UPY3) (assay: Dicer cleavage of pre-miR-21 blockers – biochemical, cat-ELCCA, chemiluminescence, primary screen (AID 1347074;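 note: plate controls were vehicle for no effect and no enzyme for full effect; higher signal means more uncleaved substrate so more Dicer inhibition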)). Details: cat-ELCCA pre-miR-21 Dicer processing, at 25 µM, hits give high values.
Endoribonuclease Dicer (Homo sapiens), sequence (Q9UPY3 whole entry, looked up): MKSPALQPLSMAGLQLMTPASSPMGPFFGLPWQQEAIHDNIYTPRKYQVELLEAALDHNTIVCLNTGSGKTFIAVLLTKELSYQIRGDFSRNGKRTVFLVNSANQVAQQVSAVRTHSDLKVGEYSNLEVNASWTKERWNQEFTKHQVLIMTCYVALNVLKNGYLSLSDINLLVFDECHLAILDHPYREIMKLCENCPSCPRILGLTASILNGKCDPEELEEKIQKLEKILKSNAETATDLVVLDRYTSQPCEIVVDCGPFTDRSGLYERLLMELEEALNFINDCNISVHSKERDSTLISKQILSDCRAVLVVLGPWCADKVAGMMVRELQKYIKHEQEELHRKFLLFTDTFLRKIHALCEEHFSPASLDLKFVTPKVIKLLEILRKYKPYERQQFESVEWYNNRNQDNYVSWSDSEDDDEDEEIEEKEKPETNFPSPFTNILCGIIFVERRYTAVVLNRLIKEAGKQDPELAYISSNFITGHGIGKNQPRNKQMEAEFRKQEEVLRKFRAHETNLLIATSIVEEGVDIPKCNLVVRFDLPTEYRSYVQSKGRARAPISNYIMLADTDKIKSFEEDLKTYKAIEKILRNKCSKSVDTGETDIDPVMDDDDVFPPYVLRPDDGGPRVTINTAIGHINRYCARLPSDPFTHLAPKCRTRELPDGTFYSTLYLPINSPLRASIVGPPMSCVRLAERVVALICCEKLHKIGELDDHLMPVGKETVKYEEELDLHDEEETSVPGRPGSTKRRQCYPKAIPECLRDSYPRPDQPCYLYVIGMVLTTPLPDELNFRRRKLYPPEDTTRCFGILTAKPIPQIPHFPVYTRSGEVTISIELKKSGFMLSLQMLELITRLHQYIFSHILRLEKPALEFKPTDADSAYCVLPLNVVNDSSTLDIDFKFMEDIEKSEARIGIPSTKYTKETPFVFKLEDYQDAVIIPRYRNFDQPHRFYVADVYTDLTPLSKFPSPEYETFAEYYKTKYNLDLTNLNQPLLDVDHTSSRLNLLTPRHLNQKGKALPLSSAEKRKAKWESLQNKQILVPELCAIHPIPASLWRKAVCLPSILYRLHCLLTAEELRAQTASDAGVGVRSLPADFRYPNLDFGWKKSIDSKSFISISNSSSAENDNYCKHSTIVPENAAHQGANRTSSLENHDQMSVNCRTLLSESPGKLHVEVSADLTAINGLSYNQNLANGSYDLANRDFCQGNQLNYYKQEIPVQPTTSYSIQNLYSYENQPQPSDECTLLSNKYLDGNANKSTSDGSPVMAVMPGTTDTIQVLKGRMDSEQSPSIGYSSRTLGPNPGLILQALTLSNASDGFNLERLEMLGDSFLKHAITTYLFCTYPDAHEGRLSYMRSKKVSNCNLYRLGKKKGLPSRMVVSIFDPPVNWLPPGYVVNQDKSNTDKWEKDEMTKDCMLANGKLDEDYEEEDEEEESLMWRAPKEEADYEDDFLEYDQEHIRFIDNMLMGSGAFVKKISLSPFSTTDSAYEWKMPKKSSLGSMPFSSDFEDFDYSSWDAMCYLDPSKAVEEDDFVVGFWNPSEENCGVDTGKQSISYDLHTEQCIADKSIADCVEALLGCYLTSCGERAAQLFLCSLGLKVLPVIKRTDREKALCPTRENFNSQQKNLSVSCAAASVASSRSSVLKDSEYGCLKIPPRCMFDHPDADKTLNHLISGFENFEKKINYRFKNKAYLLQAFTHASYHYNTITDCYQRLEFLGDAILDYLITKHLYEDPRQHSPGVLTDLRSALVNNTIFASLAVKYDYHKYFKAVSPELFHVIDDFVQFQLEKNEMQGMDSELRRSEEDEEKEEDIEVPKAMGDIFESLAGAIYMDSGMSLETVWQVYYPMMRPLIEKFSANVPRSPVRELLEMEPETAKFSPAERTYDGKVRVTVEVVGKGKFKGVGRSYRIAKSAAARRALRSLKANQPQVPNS

| Compound | z-score |
| --- | --- |
| Cn1c(=O)c(C#N)c(O)c2ccccc21 | 0.83 |
| CC1CCN(C(=S)NC2CC3CCC2C3)CC1 (configuration not stated) | 2.37 |
| O=C(NCc1ccco1)c1nc2ncccn2n1 | 0.13 |
| CSc1sc(C(=O)Nc2ccc(Cl)cc2)c2c1S(=O)(=O)N(C)c1ccccc1-2 | -0.3 |
| Cc1ccc(-c2nnc(Nc3ccccc3)c3ccccc23)cc1S(=O)(=O)NCCO | 0.4 |
| CCC(C)c1ccc(O)c(/C=N/Nc2ccccc2)c1 (configuration not stated) | 6.05 (active) |
| COc1cc(OC)cc(-c2nc3n(n2)C(c2cccc(OC)c2OC)C2=C(CCCC2=O)N3)c1 (configuration not stated) | -0.15 |
| CC1=C(C(N)=O)C(c2ccc(F)cc2)n2nnnc2N1 (configuration not stated) | -0.27 |
| CCOC(=O)C(NC(=O)c1ccccc1)(OC(C)C)C(F)(F)F (configuration not stated) | 0.49 |
| CC1(C)CC(=O)C=C(Nc2ccccc2)C1 | 2.68 |
| CN(C)NC(=O)c1csnc1-c1c(Cl)cccc1Cl | 3.48 (active) |
| Cn1nccc1NS(=O)(=O)c1ccc(F)cc1 | -0.57 |
| CN(C)c1ccc(C2/C(=C(/O)c3ccccc3)C(=O)C(=O)N2CCO)cc1 (configuration not stated) | -1.23 |
| CCOC(=O)c1cc(-c2ccccc2)sc1NC(=S)N1CCN(c2ccccc2)CC1 | 1.09 |
| CCCCc1ccc(-n2c(-c3ccc(F)cc3)coc2=O)cc1 | 9.25 (active) |
| COc1ccc(CCNCC(O)Cn2ccc3ccccc32)cc1OC (configuration not stated) | -0.31 |
| C=CCn1c(SCc2nnc(SCC(=O)c3ccc(Cl)cc3)o2)nnc1-c1ccccc1 | 1.72 |
| O=C(Cn1nnc(-c2ccccc2Oc2ccc(Cl)cc2Cl)n1)NNC(=S)Nc1ccccc1C(F)(F)F | 4.43 (active) |
| N#CC1=C(N)Oc2ccc3ccccc3c2C1c1ccc(F)cc1 (configuration not stated) | -0.03 |
| Cc1nn(-c2ccc(N3CCOCC3)nn2)c(=O)c2ccccc12 | -0.81 |
| FC(F)(F)c1ccc(/C=N/Nc2nccc(C(F)(F)F)n2)cc1 | 0.54 |
| CCCc1cc(=O)n2[nH]c(SCc3ccccc3)nc2n1 | 0.14 |
| COc1ccc(C2CC(=O)C3=C(C2)Nc2ccccc2NC3c2cccc(Cl)c2)cc1 (configuration not stated) | 2.07 |
| CCOC(=O)C1=C(C)Nc2nnnn2C1c1ccc(O)cc1 (configuration not stated) | -2.24 |
| COC(=O)c1sccc1Oc1ccc(Cl)cc1[N+](=O)[O-] | -0.2 |
| COc1cc(C2c3c(oc4ccc(F)cc4c3=O)C(=O)N2Cc2ccccc2)ccc1O (configuration not stated) | 2.47 |

| Compound | z-score |
| --- | --- |
| CC1=N/C(=C/c2ccccc2O)C(=O)O1 | 0.13 |
| O=C1c2ccccc2C(=O)C1c1ccccc1F | 20.4 (active) |
| COc1cccc(N2C(=O)C3ON(c4ccccc4)C(c4ccco4)C3C2=O)c1 (configuration not stated) | 1.03 |
| O=C(Nc1ccc(F)cc1F)N1CCN(c2ccccn2)CC1 | 2.53 |
| O=C1CCCC2=C1C(c1ccc([N+](=O)[O-])o1)Nc1ccc(C(=O)c3ccccc3)cc1N2 (configuration not stated) | 4.19 (active) |
| O=C1/C(=C/c2ccc3c(c2)OCO3)CCC/C1=C\c1ccc2c(c1)OCO2 | -1.56 |
| COC(=O)C(C)N(C#N)c1nc(N(C)C)nc(N(C)C)n1 (configuration not stated) | 5.93 (active) |
| COc1cccc(CNCc2ccc3c(c2)OCO3)c1 | 0.54 |
| O=C(Nc1ccc2oc(-c3ccncc3)nc2c1)c1sc2ccccc2c1Cl | 0.13 |
| O=C(Oc1ccc2ccccc2c1)c1ccncc1 | 0.81 |
| Oc1ccccc1-c1nc(/C=C/c2cccs2)no1 | 2.56 |
| CC1(C)SC2C(NC(=O)COc3ccccc3)C(=O)N2C1C(=O)O (configuration not stated) | 1.11 |
| COc1ccc(CCNC(=O)CCC(=O)O)cc1OC | 1.57 |
| O=C1c2cccnc2C(=O)N1c1ccc(-c2nc3ccccc3o2)cc1 | 2.88 |
| O=C(O)CC(CC(=O)Oc1ccccc1N1CCCCC1)c1ccccc1 (configuration not stated) | 4.46 (active) |
| COC(=O)C(Cc1c[nH]c2ccccc12)NC(=O)CN1CCCCC1 (configuration not stated) | 4.61 (active) |
| COc1ccccc1C(=O)CC1(O)C(=O)Nc2ccc(Cl)cc21 (configuration not stated) | 6.27 |
| Cc1ccc(C(=O)NNc2ncnc3sccc23)cc1 | 0.13 |
| CN(C)c1ccc(NC(=O)C(=O)NCCO)cc1 | 3.85 (active) |
| Cc1cc(C(C)(C)C)ccc1NC(=O)COCC(=O)O | 1.34 |
| CC(C)(C)c1cc(N/C=C/c2nnnn2-c2ccccc2)no1 | -0.3 |
| O=C1CC(N2CCN(c3cccc(Cl)c3)CC2)C(=O)N1c1cccc(Cl)c1 (configuration not stated) | 0.79 |
| CC(Oc1cccc2c(=O)c3ccccc3oc12)C(=O)O (configuration not stated) | -0.48 |
| CCOC(=O)CSc1nc2cc(Cl)ccc2s1 | 0.3 |
| CCOC(=O)C1Cn2c(nc3c(c2=O)C(C)(CC)Cc2ccccc2-3)S1 (configuration not stated) | 3.52 (active) |
| COc1ccc2c(c1)CCCC2=Nc1ccccc1C(F)(F)F | 4.81 (active) |

| Compound | z-score |
| --- | --- |
| Cc1cc(C)n(C(=O)COc2ccc3ccccc3c2Br)n1 | 2.85 |
| COc1ccc(C2N3CC4(C)CN2CC(C)(C3)C4)cc1 (configuration not stated) | 1.02 |
| Cc1cc(C)nc(N2CCN(c3ncnc4sc5c(c34)CCCC5)CC2)n1 | 5.88 |
| O=C1C(=O)N(c2cccnc2)C(c2ccc(Br)cc2)/C1=C(\O)c1ccc(Cl)cc1 (configuration not stated) | 0.32 |
| CS(=O)(=O)N1N=C(c2c(-c3ccccc3)c3cc(Cl)ccc3[nH]c2=O)CC1c1cccs1 (configuration not stated) | 0.27 |
| CC(C)(C)c1ccc(C(=O)Nc2cc(C#N)c3sc4ccccc4n3c2=O)cc1 | -0.68 |
| O=[N+]([O-])c1ccc(CC(O)N2CCN(c3nc4ccc(Cl)cc4s3)CC2)cc1 (configuration not stated) | -0.91 |
| CC(C)C(=O)NNc1ncc(C(F)(F)F)cc1Cl | 0.4 |
| COC(=O)C(C(=O)OC)=C(SC)SC | -1.16 |
| COc1ccc(Nc2ncnc3sc(-c4ccccc4)cc23)c(OC)c1 | 8.39 (active) |
| O=C(O)CCCC(=O)Nc1ccc2c(c1)OCCO2 | -0.36 |
| CCCCOCC1CC2(CC(C)(c3csc(Nc4ccccc4Cl)n3)OC2=O)C(=O)O1 (configuration not stated) | 0.26 |
| S=c1nn[nH]n1-c1ccc(Cl)cc1Cl | -0.38 |
| COC(=O)c1sccc1NNS(=O)(=O)c1ccc(C)cc1 | 0.67 |
| O=C(NCc1cccnc1)c1cnc2ccccc2n1 | 0.67 |
| O=C(NCc1ccccc1)c1cc2sccc2s1 | 3.86 (active) |
| C#CC1(NS(=O)(=O)c2ccc(Sc3ccccc3)c([N+](=O)[O-])c2)CCCCC1 | -0.19 |
| Fc1cccc(-c2nn3c(COc4ccccc4)nnc3s2)c1 | 0.92 |
| Cc1nc2cc(-n3c(O)c[nH]c3=O)ccc2s1 | 1.96 |
| CCOc1ccc(-c2cc(O)cc3sc(=O)oc23)cc1 | 5.74 (active) |
| O=C(Nc1ccc(F)cc1)Nc1nnc(C2CC2)s1 | 0.03 |
| CCn1c(=O)c2c(n3c(SCC(N)=O)nnc13)-c1ccccc1CC21CCCCC1 | 5.92 (active) |
| COc1cccc2c1OC(c1ccccc1F)N1N=C(c3ccccc3O)CC21 (configuration not stated) | 5.58 (active) |
| CCCCCCCCc1ccc(C(=O)O)cc1 | -0.9 |
| CCOCCOC(=O)C1=C(C)NC2=C(C(=O)CCC2)C1c1ccc(O)c(OCC)c1 (configuration not stated) | -0.34 |
| FC(F)(F)c1cc(Cl)c2ncc(-c3ccc(Cl)c(Cl)c3)nc2c1 | 1.2 |

| Compound | z-score |
| --- | --- |
| CCOc1nc(-c2ccc(C)cc2)ccc1-c1noc(C)n1 | 0.71 |
| O=C(Oc1ccc(Br)cc1)c1cccnc1 | 5.46 (active) |
| Cc1ccc2nsnc2c1S(=O)(=O)Nc1ccc(Br)cc1 | 5.39 (active) |
| O=C(NC1(NCc2ccc(Cl)cc2)C(=O)c2ccccc2C1=O)c1ccc(C(F)(F)F)cc1 | 0.41 |
| CCN(CC)c1ccc(C2Nc3ccccc3-c3cc(C)nn32)c(O)c1 (configuration not stated) | 0.47 |
| Cc1ccc(-c2cn3cc(C)ccc3n2)cc1 | -0.35 |
| CN(C)[C@@H]1C(=O)C(C(N)=O)=C(O)[C@@]2(O)C(=O)C3=C(O)c4c(O)ccc(Cl)c4[C@@H](O)[C@H]3C[C@@H]12 | 0.22 |
| COc1ccc(-c2oc3ncnc(NCCCO)c3c2-c2ccc(OC)cc2)cc1 | 0.89 |
| Cc1cc(C)c(S(=O)(=O)N2CCc3ccccc3C2)c(C)c1 | 0.07 |
| O=c1n(Cc2ccccc2)c2ccccc2n1Cc1ccccc1 | -0.36 |
| COc1cc(C2C3=C(CC(C)(C)CC3=O)Nc3ncnn32)ccc1OC(C)C (configuration not stated) | 3.67 (active) |
| CC1(C)Cc2c(C#N)c(SCc3nc4ccccc4[nH]3)nc(N3CCOCC3)c2CO1 | -1.2 |
| CCCc1c(C)nc2scc(-c3ccc(Cl)cc3)n2c1=O | 1.65 |
| COc1ccccc1N1CCN(S(=O)(=O)c2ccc(Br)cc2)CC1 | 1.29 |
| CC(C)=Cc1nc2cccc(F)c2c(=O)o1 | 0.25 |
| Cc1ccc(S(=O)(=O)Nc2ccc3ncccc3c2)cc1 | 0.32 |
| COC(=O)c1c(NC(=O)COc2ccccc2)sc2c1CCCC2 | 0.4 |
| Cc1ccc(-c2ccc3c4ccccc4c(C(=O)C(F)(F)F)c-3o2)cc1 | -0.14 |
| N#C/C(=C\c1sccc1Oc1ccccc1)S(=O)(=O)c1ccc(Cl)cc1 | -1.9 |
| O=C(CN1C(=O)c2ccccc2S1(=O)=O)NC1CCCCC1 | 1.13 |
| CCCCNC(=O)Nc1onc(-c2c(Cl)cccc2Cl)c1C(=O)OC | 0.02 |
| COC(=O)CCS(=O)(=O)c1ccc2ccccc2c1 | 1.34 |
| O=C(O)C1CC(=O)N(c2cccc(Cl)c2)C1 (configuration not stated) | 8.4 (active) |
| Cc1cc(C)c2oc(-c3ccc(C)c(NC(=O)C(C)C)c3)nc2c1 | 0.37 |
